# Measured values as given in ChEMBL document CHEMBL3988442, “University of Dundee, Small-Polar-MMV Screening Library” (2021).
# The campaign covered roughly 69,000 compounds. About 1,000 (1.4%) showed an effect of 50% or more. The list comes from a sample in which strong results are over-represented; it also holds similar structures and randomly drawn compounds.
# Tested on: Leishmania donovani
# Experiment: Leishmania intramacrophage assay
# Type: functional, organism-based
# Design: scale not given: in the data most compounds retested in dose-response had high values
smiles,measurement,setting,value
CCN1C[C@H]2CCN(C(=O)NC3CCCC3)CC[C@H]2S1(=O)=O,Percent Effect,"30 µM, 30.03 µM",-4.578%
CNC(=O)C1Cn2ccnc2C2(CCN(Cc3cccc(C)n3)CC2)O1.O=C(O)C(F)(F)F (stereo not drawn),Percent Effect,"30 µM, 30.03 µM",-9.841%
NCC1CN(c2nc(-c3ccccc3)nc3c2CCNCC3)CCO1 (stereo not drawn),Percent Effect,"30 µM, 30.03 µM",6.18%
NCC1CCCN(c2nc(-c3ccccc3)nc3c2CCNCC3)C1 (stereo not drawn),Percent Effect,"30.3 µM, […]",17.41%
N#CC1CCCN(c2nc(-c3ccccc3)nc3c2CCNCC3)C1 (stereo not drawn),Percent Effect,"30 µM, 30.03 µM",83.36%
CCOCCCNC(=O)c1cc(Br)c2c(c1)OCCO2,Percent Effect,"30.3 µM, […]",32.12%
CCC(C)(C)NC(=O)Cn1nc(C)nc1-c1ccccc1,Percent Effect,"30.3 µM, […]",-5.337%
CC1(C)CNC(=O)c2nc(CCN3CCC(O)CC3)[nH]c2C1,Percent Effect,"30.3 µM, […]",-12%
O=C1[C@@H]2CN(Cc3cc4ccccc4o3)C[C@]2(C(=O)O)CN1CC1CC1,Percent Effect,"30.3 µM, […]",10.9%
CSCC[C@H](NC(C)=O)c1nc(CCc2ccccc2)n[nH]1,Percent Effect,"30.3 µM, […]",10.23%
NC(=O)c1ccccc1NC(=O)CCN1CCN(CCO)CC1,Percent Effect,"30.3 µM, […]",10.76%
Nc1nnc(CCCNC(=O)c2ccc(C3CCCNC3)cc2)s1 (stereo not drawn),Percent Effect,"30.3 µM, […]",51.22%
COc1c(CNCc2ccccc2-n2ccnc2)c(C)nn1C,Percent Effect,"30.3 µM, […]",-14%
Cc1ccc(OC2(C(=O)O)CCN(C(=O)c3cccc(F)c3)CC2)cn1,Percent Effect,"30.3 µM, […]",-5.312%
Cc1cc(C(=O)NC2CC(=O)N(C(C)C)C2=O)c(C)n1C(C)C (stereo not drawn),Percent Effect,"30.3 µM, […]",19.34%
Cc1ccc(-n2cnc(Cl)c2CO)cc1,Percent Effect,"30.3 µM, […]",12.87%
COCCN1CC[C@H]2CN(Cc3ccc(C)s3)C[C@@H]2C1=O.O=C(O)C(F)(F)F,Percent Effect,"30.3 µM, […]",-9.099%
COc1ccc(C(C)NCc2ccnn2C)cc1Cn1cccn1 (stereo not drawn),Percent Effect,"30.3 µM, […]",30.62%
COc1ncccc1C(=O)N1CCC(c2nc3c(C)cccc3[nH]2)CC1,Percent Effect,"30.3 µM, […]",-25.37%
Cc1nn(CCC#N)c(C)c1CCC(=O)N(C)Cc1ccc(F)cc1F,Percent Effect,"30.3 µM, […]",2.715%
FC1(F)CCN(Cc2cccnc2)CC12CCN(c1ccccn1)C2.O=C(O)C(F)(F)F.O=C(O)C(F)(F)F.O=C(O)C(F)(F)F (stereo not drawn),Percent Effect,"30 µM, 30.03 µM",38.27%
CC(C)[C@H]1CN(CCCO)C[C@@H]1NC(=O)CCC(F)(F)F,Percent Effect,"30.3 µM, […]",-10.59%
Cc1c(C)n(Cc2ccncc2)c2nc3c(c(N)c12)CCCCCC3,Percent Effect,"30.3 µM, […]",6.52%
CC(C)c1noc(C2CCN(S(=O)(=O)c3cccs3)CC2)n1,Percent Effect,"30.3 µM, […]",-2.602%
O=C(c1ccc(F)c(F)c1)N1CCCCC1c1nc[nH]n1 (stereo not drawn),Percent Effect,"30.3 µM, […]",-8.926%
Cc1nccn1CCN(C)c1nc(-c2cccnc2)nc2c1CCNC2,Percent Effect,"30.3 µM, […]",20.05%
COc1ccc(C)cc1Nc1nc2c(C)nn(C)c2c(=O)n1C,Percent Effect,"30.3 µM, […]",54.75%
CC(=O)Nc1ccc(C(=O)N(C)Cc2ccc(F)cc2F)s1,Percent Effect,"30.3 µM, […]",41.29%
CCCc1cc(C(=O)N2CCOC(c3nc(-c4cccs4)no3)C2)no1 (stereo not drawn),Percent Effect,"30 µM, 30.03 µM",23.21%
FC1(F)CCN(Cc2cccnc2)CC12CCN(c1ccccc1)C2.O=C(O)C(F)(F)F.O=C(O)C(F)(F)F.O=C(O)C(F)(F)F (stereo not drawn),Percent Effect,"30.3 µM, […]",99.13%
Cc1noc([C@H]2C[C@@H]3CCN(C(=O)C4CCOCC4)C[C@H]3O2)n1,Percent Effect,"30 µM, 30.03 µM",-8.466%
CC(=O)Nc1ccc(C(=O)N(C)Cc2cccc(F)c2)s1,Percent Effect,"30.3 µM, […]",-28.94%
Cc1ccccc1CC(=O)N(C)C1CCCC1,Percent Effect,"30 µM, 30.03 µM",-4.753%
CCNC(=O)[C@@H]1C[C@@H](N)CN1Cc1ccc(Sc2ccc(C)cc2)o1,Percent Effect,"30.3 µM, […]",97.85%
COc1ccc(N(c2ccccc2)c2ccc(C(=O)O)s2)cc1,Percent Effect,"30.3 µM, […]",6.692%
Cc1ccc2c(n1)N(CCN(C)C)CCN(C(=O)c1cccs1)C2.O=C(O)C(F)(F)F.O=C(O)C(F)(F)F,Percent Effect,"30.3 µM, […]",50.31%
O=C(O)C1CN(c2cncc(Cc3ccccc3F)n2)C1,Percent Effect,"30.3 µM, […]",17.92%
COc1ccc(CN2CC[C@@H](O)[C@@H]2Cc2ccccc2)cc1.O=C(O)C(F)(F)F,Percent Effect,"30 µM, 30.03 µM",-18.25%
CNc1nc(C(=O)N2C[C@H]3CC[C@@H]2CN(S(C)(=O)=O)C3)cs1,Percent Effect,"30.3 µM, […]",50.94%
CS(=O)(=O)NC[C@]12COC[C@H]1CN(CC1CCC1)C2.O=C(O)C(F)(F)F,Percent Effect,"30.3 µM, […]",80.19%
CS(=O)(=O)NC[C@]12COC[C@H]1CN(CC1CCCC1)C2.O=C(O)C(F)(F)F,Percent Effect,"30 µM, 30.03 µM",-6.018%
CS(=O)(=O)NC[C@]12COC[C@H]1CN(CCc1ccccc1)C2.O=C(O)C(F)(F)F,Percent Effect,"30.3 µM, […]",17.9%
O=C(Nc1cnccn1)[C@H]1CC[C@@H]2[C@@H](CCN2Cc2ccccn2)O1.O=C(O)C(F)(F)F,Percent Effect,"30.3 µM, […]",28.13%
CC(O)CCN(C)C(=O)Nc1cccc(F)c1 (stereo not drawn),Percent Effect,"30.3 µM, […]",1.493%
Cl.Clc1ccccc1CN1CCc2nc(C3CCNCC3)ncc2C1,Percent Effect,"30.3 µM, […]",3.749%
Clc1ccccc1C1(c2ccnc(C3CCCC3)n2)CCNCC1,Percent Effect,"30.3 µM, […]",99.4%
c1ccc2ncc(CC3CCNCC3)cc2c1,Percent Effect,"30.3 µM, […]",-17.37%
OC1(CN2CCC(Cc3ncccn3)CC2)CCOCC1,Percent Effect,"30.3 µM, […]",5.693%
Cl.Clc1ccccc1CN1CCc2nc(C3CCCNC3)ncc2C1 (stereo not drawn),Percent Effect,"30.3 µM, […]",6.249%
Cl.Clc1cccnc1OC1CCNCC1,Percent Effect,"30.3 µM, […]",14.95%
Clc1ccccc1C1(c2ccnc(CC3CC3)n2)CCNCC1,Percent Effect,"30 µM, 30.03 µM",93.39%
Cl.Cl.c1ccc2c(c1)C(NC1CCCC1)CC21CCNCC1 (stereo not drawn),Percent Effect,"30.3 µM, […]",32.48%
Clc1ccccc1C1(c2ccnc(C3CC3)n2)CCNCC1,Percent Effect,"30.3 µM, […]",94.79%
Cn1cc(-c2cnc(N3CCOCC3)nc2)cc1C(=O)N1CCCC1,Percent Effect,"30.3 µM, […]",13.22%
O=C(NCc1ccccc1-n1cccn1)N1CCC(N2CCCC2)C1 (stereo not drawn),Percent Effect,30 µM,13.6%
O=S(=O)(NC1=NCN(CCc2ccccc2)CN1)c1ccc(F)cc1,Percent Effect,"30.3 µM, […]",1.728%
CCc1cc(C(=O)N2CCC(C3CCN(c4ncccn4)CC3)C2)on1 (stereo not drawn),Percent Effect,"30.3 µM, […]",4.034%
Cc1nc(NCCc2ccccc2)cc(C(=O)N2CCOCC2)n1,Percent Effect,"30.3 µM, […]",21.35%
CCn1c(-c2ccccc2)nn(CC(=O)NCCc2c[nH]cn2)c1=O,Percent Effect,"30.3 µM, […]",22.36%
Cc1cc(=O)c(C(=O)N(C)Cc2ccc(Cl)c(F)c2)c[nH]1,Percent Effect,"30.3 µM, […]",24.44%
Cc1cnn(C2CCCN(C(=O)c3cn4ccccc4n3)C2)c1 (stereo not drawn),Percent Effect,30 µM,-3.479%
CCNC(=O)CN1CCN(Cc2nc3c(F)cccc3n2CC)CC1,Percent Effect,30 µM,25.75%
Cn1cc(CCCN2CCN(Cc3cccc(O)c3)CC2)cn1,Percent Effect,"30.3 µM, […]",7.791%
